The source of these data is PubChem BioAssay (EPA / NIEHS).

The source holds several records for some structures; these can differ, active in one and inactive in another. Active and inactive are the calls of the source. How the source made its calls: active means hit-call score of the fitted dose curve at least 0.9, where 1 is the maximum; inactive means score below 0.9.

This assay can be described thus: CCTE_Shafer_MEA_dev_network_spike_duration_std: CCTE's Neural Network Formation Assay for Standard Deviation of Network Spike Duration, Shafer Lab (AID 2284052).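 Further: hits are decreases in network spike duration SD versus DMSO vehicle.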 As to the method: CCTE_Shafer_MEA_dev assay is conducted using Axion Biosystems 48 well microelectrode array (MEA) plates and Maestro recording system. Each well of the MEA plate contains a grid of 16 microelectrodes embedded in the culture surface. Electrically active cells, such as neurons, can be cultured over the electrodes, and electrical activity in these cells can be recorded extracellularly. The spontaneous firing of neurons is captured from each electrode on a microsecond timescale providing both temporally and spatially precise data. […] The CCTE_Shafer_MEA_dev assay uses primary cultures of rat cortical neurons. Recordings are made on days post-plating 5, 7, 9 and 12. As these cultures mature over time, neural networks develop functional activity and form cohesive networks in which electrical activity can be highly coordinated. CCTE_Shafer_MEA_dev_network_spike_duration_std is 1 of 19 assay components of the CCTE_Shafer_MEA_dev assay. It measures the standard deviation of the duration of network spikes (temporally-clustered groups of action potential firing across multiple electrodes) during a recording in a microelectrode array (MEA) using Axion Biosystems Maestro 768 channel amplifier with the AxIS adaptive spike detector. To collapse across multiple recordings made on days post-plating 5, 7, 9 and 12, the trapezoidal area-under-the-curve of the component is calculated.Data from the assay component CCTE_Shafer_MEA_dev_network_spike_duration_std was analyzed into 1 assay endpoint. This assay endpoint, CCTE_Shafer_MEA_dev_network_spike_duration_std, was analyzed in the negative analysis fitting direction relative to DMSO as the negative control and baseline of activity. Using a type of functional reporter, gain or loss-of-signal activity can be used to understand electrical activity.
On the day prior to culture, each well was coated thoroughly with 150 uL of 0.05% polyethyleneimine (PEI, Sigma Cat P3143) in 50 mM HEPES (Sigma Cat H7523) at a pH of 8. The plate was incubated at 37C for one hour. PEI was rinsed out with 500 uL of sterile water three times. Plates were stored at 4C until the day of culture. This culture was plated at a seeding density of 1.5 x 10^5 cells/well on a 48-well MEA plate, prepared as described above. Cells were administered via a 25 uL media/laminin ([…]; Sigma Cat L2020-1MG) drop directly onto the microelectrode array, as adding the cells with the laminin results in better attachment than pre-coating with laminin. After 2 hours, an additional 475 uL of cortical media was added and the cells returned to the incubator. Exposure starts at day 0 of plating and is continued over twelve days of network development until the experiment is terminated. Cells are fed with fresh medium on DIV 5 and 9, following the recordings on those days. The entire volume of media in the well is exchanged and any vehicle or compound treatment is renewed. Complete details are found in OP-NHEERL/ISTD/SBB/TJS/2015-03-r0 (available on request, email shafer.tim@epa.gov). Measurement of the electrical activity is non-invasive, and recordings can be made from the same plate over multiple different days of the culture. In cortical neurons, this allows for the measurement of extracellular action potentials over the period during which networks form in the MEA plate.
As for `CCC(=O)C(CC(C)N(C)C)(c1ccccc1)c1ccccc1` (configuration not stated), the compound was classed as inactive.
In general, AC50 refers to the midpoint of the concentration-response curve, whichever way the signal moves. As for `CCOP(=S)(OCC)Oc1nc(Cl)c(Cl)cc1Cl`, the call was inactive and the AC50 is 22700 nM (active).
Take `CC(C)(C)c1cc(O)ccc1O`: the result was inactive.
Turning to `COP(=O)(OC)O/C(=C\Cl)c1cc(Cl)c(Cl)cc1Cl`, the compound was classed as inactive.
With `C=C(C)C(=O)[O][Sn]([CH2]CCC)([CH2]CCC)[CH2]CCC`, the half-maximal activity concentration (AC50) was 13 nM (active).
For the compound `O=C(O)C(F)(F)C(F)(F)C(F)(F)C(F)(F)C(F)(F)C(F)(F)F`, the call was inactive.
Consider `ClC1(Cl)C2(Cl)C3(Cl)C4(Cl)C(Cl)(Cl)C5(Cl)C3(Cl)C1(Cl)C5(Cl)C24Cl` (configuration not stated), for which the AC50 is 1030 nM (active).
The same measure, in the same setting: then `Cn1sc(Cl)cc1=O`, with 1840 nM (active).
For `O=C(O)C(F)(F)C(F)(F)C(F)(F)C(F)(F)C(F)(F)C(F)(F)C(F)(F)C(F)(F)C(F)(F)C(F)(F)F`, the compound was called inactive.
Regarding `O=C1C2(Cl)C3(Cl)C4(Cl)C(Cl)(Cl)C5(Cl)C3(Cl)C1(Cl)C5(Cl)C24Cl` (configuration not stated), the AC50 is 28 nM (active).
The same measure, in the same setting: with `CC(=O)[O][Hg][c]1ccccc1` the figure was 11.2 nM (active).
